Results reported in ChEMBL document CHEMBL4513216, “Probing the Open Global Health Chemical Diversity Library for Multistage-Active Starting Points for Next-Generation Antimalarials” (ACS Infect Dis, 2020).
In all, about 69,000 compounds went through this assay and about 8,600 (12%) showed an effect of 50% or more. Only a selection was taken, and strong results are over-represented in it overall.

The compounds below were run on Plasmodium berghei (assay: Screen against P. berghei liver stage (PbLuc), transformed with Luciferase, at 10uM). Settings: tested at 10 uM.
Type: functional, HepG2

SMILES	INHIBITION
COc1ccc(COCC(O)CNC(=O)c2ccc(C#N)cc2)cc1 (centres undefined)	46.2%
CCCN(CC1COc2ccccc2O1)C(=O)C1=NN(C)C(=O)CC1 (centres undefined)	42.4%
O=C(Cc1ccccc1O)NC1CCCN(c2ccccc2F)C1=O (centres undefined)	26.4%
COCc1nc2cc(NCc3cc[nH]n3)ccc2o1	67.1%
COCCNC(=O)c1sc2ccccc2c1C1CCC(CN)CC1 (centres undefined)	3.48%
CNc1nc(CNC(=O)Nc2cccc(-c3ncc(C)o3)c2)cs1	20.1%
CC(COc1ccccc1)NS(C)(=O)=O (centres undefined)	52.6%
Cc1nc(CN2C(=O)C[C@H]3[C@H]2CCN3C2CCOCC2)cs1	20.1%
COc1cccc(-c2cnc(C3CCNCC3)cn2)c1	-28.6%
NCCC1CN(Cc2cnc3c(-c4ccccc4)cnn3c2)CCO1 (centres undefined)	40.7%
Cc1cc(C(=O)N2CCC(c3nnc(Cn4ccnc4)n3C)CC2)cs1	-40.5%
Cc1cnn(CC(=O)NCC2CCN(c3cc(Cl)ccc3C)C2)c1 (centres undefined)	-47.28%
COc1ccc2c(c1)CCCN2C(=O)NC1CCCCNC1=O (centres undefined)	44.3%
CN1CCCC(CCC(=O)N2CCc3onc(C(=O)N(C)C)c3C2)C1 (centres undefined)	12%
O=C1NCC2(CCCN(C(=O)Cn3nc4ccccc4n3)CC2)O1 (centres undefined)	4.87%
O=C(NCCc1ccccn1)C1(n2cnnn2)CCCCC1	46.4%
Cc1[nH]ncc1C(=O)N1CCCC(c2ccn[nH]2)C1 (centres undefined)	23.5%
CC(C)CC(C#N)NC(=O)CCNC(=O)C(C)(C)C (centres undefined)	55.5%
CN(C)c1nc2n(c(=O)n1)CCN2C(=O)Nc1ccc(Cl)cc1	-25.5%
COCCOCC(=O)N1CCCC(c2ncc[nH]2)C1 (centres undefined)	-45%
Cc1c[nH]c(CN2CCCCC2CCN(C)C)c(C)c1=O (centres undefined)	38.8%
Cc1noc(CN(C)CC(c2cccs2)N2CCOCC2)n1 (centres undefined)	35.9%
CN1CCN(S(=O)(=O)c2ccccc2)Cc2cccnc21	14.9%
CCOCCN1CCN(c2ccc(C#N)cn2)CC1	45.4%
CN(C)c1ncccc1CNS(=O)(=O)c1ccccc1Cl	-4.16%
Cc1cc(C)nc(NCCC(=O)NCCn2ccc3ccccc32)n1	41.5%
c1ccc2sc(N3CCC4(CCCN4Cc4ncc[nH]4)CC3)nc2c1	51.6%

SMILES	INHIBITION
COCC(=O)NCC1Cn2nnc(-c3ccncc3)c2CO1 (centres undefined)	-4.02%
Cc1ccc(C(=O)NCC2(O)CCOCC2)cc1Br	-65.5%
CC(c1nccs1)N(C)S(=O)(=O)NCc1ccccc1 (centres undefined)	-1.6%
CS(=O)(=O)c1cncnc1C1CCCN(C(=O)NCc2ccccc2)C1 (centres undefined)	-2.665%
Cc1ccccc1CCCN(Cc1ccccn1)S(C)(=O)=O	51%
Cc1nccn1CCCNc1ncccc1C#N	18.4%
Cc1cc(=O)n2ncnc2n1CC(O)COCc1ccccc1Cl (centres undefined)	55.4%
O=C(c1cc(C2CCCC2)no1)N1CCCCC1	-12.5%
Cc1ccc(NCc2cccc3cn[nH]c23)cc1OC1CCOC1 (centres undefined)	-16.8%
O=c1cc2c(nn1CN1CCC(c3ccccc3)CC1)CCC2	33.6%
CNc1nc(CNC(=O)Nc2cccc(CN(C)C)c2)cs1	-0.74%
CCOCC1CN(Cc2ccoc2)Cc2nn(CC3CC3)cc21 (centres undefined)	-19.4%
CC(C)c1nccn1CCC(=O)N1CCCCC1c1ccn[nH]1 (centres undefined)	30.95%
Cc1ccc(-c2nc3c([nH]2)CCNC3C(=O)O)c2cccnc12 (centres undefined)	-6.83%
Cc1nn(-c2ccc(C(=O)O)cc2)c2c1C(C(C)C)SCC(=O)N2 (centres undefined)	-2.39%
CCN(Cc1ccncc1)C(=O)c1cc(C)c(C)c(S(N)(=O)=O)c1	52.8%
O=C(c1cccnc1)N1CCc2ncnc(C3CCOC3)c2CC1 (centres undefined)	25.6%
Cc1cc(C2CCCN2C(=O)c2cnn(C)c2)on1 (centres undefined)	0.8%
CC(=O)N1CCC2(CCN(C(=O)c3cccc(C(F)(F)F)c3)CC2)C1	63.7%
Cc1nnc2n1CCN(C(=O)C1CCN(Cc3ccccc3)CC1)C2	35.7%
COc1ccccc1N1CC(NC(=O)c2cc(C(C)C)nn2C)CC1=O (centres undefined)	69.4%
COc1cccc(-c2noc(C3CCN(Cc4ccc(C)cc4)C3)n2)c1 (centres undefined)	66.4%
O=C1CC(c2cccnc2)c2c(sc3c2CCCC3)N1 (centres undefined)	26.9%
CC(=O)Nc1ccc(CNCC(O)c2ccc(Cl)cc2)cc1 (centres undefined)	45.7%
c1coc(CN2CCCn3c(nnc3Cn3cccc3)C2)c1	45.4%
CCO[C@H]1C[C@@H](O)C12CCN(C1CCN(c3ccccc3C)CC1)CC2	69.4%
CN(C)S(=O)(=O)N1C[C@@H](OCc2cccnc2)[C@H]2OCCC[C@H]21	11.6%
